# Laboratory results taken from paper PMC11062922 (Nature Chemical Biology, 2023).
# Like-named read-outs stand apart in the source and are kept apart here.
# Legend:
# Details in all cases: read-out: apparent Kd, n = 1
# ERN1 = tested on: ERN1
# GAK = tested on: GAK
# IKBKE = tested on: IKBKE
# [1] = compound concentrations:100 nM and 1000 nM (sheet 'Lestaurtinib' of Supplementary Table 1),run:Lestaurtinib_02766_R1,Plate:MR027
# [2] = compound concentrations:100 nM and 1000 nM (sheet 'Lestaurtinib' of Supplementary Table 1),run:Lestaurtinib_02766_R2,Plate:MR027
# [3] = compound concentrations:100 nM and 1000 nM (sheet 'Lestaurtinib' of Supplementary Table 1),run:Lestaurtinib_02766_R3,Plate:MR027
# [4] = compound concentrations:100 nM and 1000 nM (sheet 'Lestaurtinib' of Supplementary Table 1),run:Lestaurtinib_02768_R1,Plate:MR028
# [5] = compound concentrations:100 nM and 1000 nM (sheet 'Lestaurtinib' of Supplementary Table 1),run:Lestaurtinib_02768_R2,Plate:MR028
# [6] = compound concentrations:100 nM and 1000 nM (sheet 'Lestaurtinib' of Supplementary Table 1),run:Lestaurtinib_02802_R1,Plate:MR029
# [7] = compound concentrations:100 nM and 1000 nM (sheet 'Lestaurtinib' of Supplementary Table 1),run:Lestaurtinib_02896_R3,Plate:MR030
# [8] = compound concentrations:100 nM and 1000 nM (sheet 'Lestaurtinib' of Supplementary Table 1),run:Lestaurtinib_03172_R2,Plate:MR031
# [9] = compound concentrations:100 nM and 1000 nM (sheet 'Lestaurtinib' of Supplementary Table 1),run:Lestaurtinib_03172_R3,Plate:MR031
# [10] = compound concentrations:100 nM and 1000 nM (sheet 'Lestaurtinib' of Supplementary Table 1),run:Lestaurtinib_02339_R1,Plate:MR001
# [11] = compound concentrations:100 nM and 1000 nM (sheet 'Lestaurtinib' of Supplementary Table 1),run:Lestaurtinib_02339_R2,Plate:MR001
substance,measurement,setting,value
Lestaurtinib,potency estimated from few doses,"ERN1; compound concentrations:100 nM and 1000 nM (sheet 'Lestaurtinib' of Supplementary Table 1),run:Lestaurtinib_02765_R2,Plate:MR026",84.8 nM
same,potency estimated from few doses,"ERN1; compound concentrations:100 nM and 1000 nM (sheet 'Lestaurtinib' of Supplementary Table 1),run:Lestaurtinib_02765_R3,Plate:MR026",113 nM
same,potency estimated from few doses,ERN1; [1],29.6 nM
same,potency estimated from few doses,ERN1; [2],54.9 nM
same,potency estimated from few doses,ERN1; [3],73.5 nM
same,potency estimated from few doses,ERN1; [4],51.4 nM
same,potency estimated from few doses,ERN1; [5],55.4 nM
same,potency estimated from few doses,"ERN1; compound concentrations:100 nM and 1000 nM (sheet 'Lestaurtinib' of Supplementary Table 1),run:Lestaurtinib_02795_R2,Plate:MR022",59.6 nM
same,potency estimated from few doses,ERN1; [6],60.8 nM
same,potency estimated from few doses,"ERN1; compound concentrations:100 nM and 1000 nM (sheet 'Lestaurtinib' of Supplementary Table 1),run:Lestaurtinib_02802_R3,Plate:MR029",176 nM
same,potency estimated from few doses,ERN1; [7],48.9 nM
same,potency estimated from few doses,ERN1; [8],68.4 nM
same,potency estimated from few doses,ERN1; [9],71.8 nM
same,potency estimated from few doses,GAK; [10],681 nM
same,potency estimated from few doses,GAK; [11],515 nM
same,potency estimated from few doses,"GAK; compound concentrations:100 nM and 1000 nM (sheet 'Lestaurtinib' of Supplementary Table 1),run:Lestaurtinib_02339_R3,Plate:MR001",744 nM
same,potency estimated from few doses,"GAK; compound concentrations:100 nM and 1000 nM (sheet 'Lestaurtinib' of Supplementary Table 1),run:Lestaurtinib_02364_R2,Plate:MR002",838 nM
same,potency estimated from few doses,"GAK; compound concentrations:100 nM and 1000 nM (sheet 'Lestaurtinib' of Supplementary Table 1),run:Lestaurtinib_02364_R3,Plate:MR002",670 nM
same,potency estimated from few doses,"GAK; compound concentrations:100 nM and 1000 nM (sheet 'Lestaurtinib' of Supplementary Table 1),run:Lestaurtinib_02367_R1,Plate:MR003",703 nM
same,potency estimated from few doses,"GAK; compound concentrations:100 nM and 1000 nM (sheet 'Lestaurtinib' of Supplementary Table 1),run:Lestaurtinib_02367_R2,Plate:MR003",797 nM
same,potency estimated from few doses,"GAK; compound concentrations:100 nM and 1000 nM (sheet 'Lestaurtinib' of Supplementary Table 1),run:Lestaurtinib_02367_R3,Plate:MR003",731 nM
same,potency estimated from few doses,"GAK; compound concentrations:100 nM and 1000 nM (sheet 'Lestaurtinib' of Supplementary Table 1),run:Lestaurtinib_02381_R2,Plate:MR004",635 nM
same,potency estimated from few doses,"GAK; compound concentrations:100 nM and 1000 nM (sheet 'Lestaurtinib' of Supplementary Table 1),run:Lestaurtinib_02407_R1,Plate:MR005",718 nM
same,potency estimated from few doses,"GAK; compound concentrations:100 nM and 1000 nM (sheet 'Lestaurtinib' of Supplementary Table 1),run:Lestaurtinib_02407_R2,Plate:MR005",809 nM
same,potency estimated from few doses,"GAK; compound concentrations:100 nM and 1000 nM (sheet 'Lestaurtinib' of Supplementary Table 1),run:Lestaurtinib_02407_R3,Plate:MR005",702 nM
same,potency estimated from few doses,"GAK; compound concentrations:100 nM and 1000 nM (sheet 'Lestaurtinib' of Supplementary Table 1),run:Lestaurtinib_02422_R1,Plate:MR006",425 nM
same,potency estimated from few doses,"GAK; compound concentrations:100 nM and 1000 nM (sheet 'Lestaurtinib' of Supplementary Table 1),run:Lestaurtinib_02422_R2,Plate:MR006",9.54 nM
same,potency estimated from few doses,"GAK; compound concentrations:100 nM and 1000 nM (sheet 'Lestaurtinib' of Supplementary Table 1),run:Lestaurtinib_02422_R3,Plate:MR006",725 nM
same,potency estimated from few doses,"GAK; compound concentrations:100 nM and 1000 nM (sheet 'Lestaurtinib' of Supplementary Table 1),run:Lestaurtinib_02437_R1,Plate:MR007",654 nM
same,potency estimated from few doses,"GAK; compound concentrations:100 nM and 1000 nM (sheet 'Lestaurtinib' of Supplementary Table 1),run:Lestaurtinib_02437_R2,Plate:MR007",698 nM
same,potency estimated from few doses,"GAK; compound concentrations:100 nM and 1000 nM (sheet 'Lestaurtinib' of Supplementary Table 1),run:Lestaurtinib_02437_R3,Plate:MR007",58.5 nM
same,potency estimated from few doses,"GAK; compound concentrations:100 nM and 1000 nM (sheet 'Lestaurtinib' of Supplementary Table 1),run:Lestaurtinib_02438_R1,Plate:MR008",700 nM
same,potency estimated from few doses,"GAK; compound concentrations:100 nM and 1000 nM (sheet 'Lestaurtinib' of Supplementary Table 1),run:Lestaurtinib_02438_R2,Plate:MR008",667 nM
same,potency estimated from few doses,"GAK; compound concentrations:100 nM and 1000 nM (sheet 'Lestaurtinib' of Supplementary Table 1),run:Lestaurtinib_02438_R3,Plate:MR008",750 nM
same,potency estimated from few doses,"GAK; compound concentrations:100 nM and 1000 nM (sheet 'Lestaurtinib' of Supplementary Table 1),run:Lestaurtinib_02473_R3,Plate:MR010",59.2 nM
same,potency estimated from few doses,"GAK; compound concentrations:100 nM and 1000 nM (sheet 'Lestaurtinib' of Supplementary Table 1),run:Lestaurtinib_02482_R1,Plate:MR011",870 nM
same,potency estimated from few doses,"GAK; compound concentrations:100 nM and 1000 nM (sheet 'Lestaurtinib' of Supplementary Table 1),run:Lestaurtinib_02482_R2,Plate:MR011",804 nM
same,potency estimated from few doses,"GAK; compound concentrations:100 nM and 1000 nM (sheet 'Lestaurtinib' of Supplementary Table 1),run:Lestaurtinib_02482_R3,Plate:MR011",707 nM
same,potency estimated from few doses,"GAK; compound concentrations:100 nM and 1000 nM (sheet 'Lestaurtinib' of Supplementary Table 1),run:Lestaurtinib_02487_R2,Plate:MR012",783 nM
same,potency estimated from few doses,"GAK; compound concentrations:100 nM and 1000 nM (sheet 'Lestaurtinib' of Supplementary Table 1),run:Lestaurtinib_02496_R1,Plate:MR013",552 nM
same,potency estimated from few doses,"GAK; compound concentrations:100 nM and 1000 nM (sheet 'Lestaurtinib' of Supplementary Table 1),run:Lestaurtinib_02496_R2,Plate:MR013",507 nM
same,potency estimated from few doses,"GAK; compound concentrations:100 nM and 1000 nM (sheet 'Lestaurtinib' of Supplementary Table 1),run:Lestaurtinib_02496_R3,Plate:MR013",639 nM
same,potency estimated from few doses,"GAK; compound concentrations:100 nM and 1000 nM (sheet 'Lestaurtinib' of Supplementary Table 1),run:Lestaurtinib_02566_R1,Plate:MR014",580 nM
same,potency estimated from few doses,"GAK; compound concentrations:100 nM and 1000 nM (sheet 'Lestaurtinib' of Supplementary Table 1),run:Lestaurtinib_02566_R3,Plate:MR014",806 nM
same,potency estimated from few doses,"GAK; compound concentrations:100 nM and 1000 nM (sheet 'Lestaurtinib' of Supplementary Table 1),run:Lestaurtinib_02572_R1,Plate:MR015",486 nM
same,potency estimated from few doses,"GAK; compound concentrations:100 nM and 1000 nM (sheet 'Lestaurtinib' of Supplementary Table 1),run:Lestaurtinib_02572_R3,Plate:MR015",627 nM
same,potency estimated from few doses,"GAK; compound concentrations:100 nM and 1000 nM (sheet 'Lestaurtinib' of Supplementary Table 1),run:Lestaurtinib_02577_R1,Plate:MR016",484 nM
same,potency estimated from few doses,"GAK; compound concentrations:100 nM and 1000 nM (sheet 'Lestaurtinib' of Supplementary Table 1),run:Lestaurtinib_02577_R3,Plate:MR016",574 nM
same,potency estimated from few doses,"GAK; compound concentrations:100 nM and 1000 nM (sheet 'Lestaurtinib' of Supplementary Table 1),run:Lestaurtinib_02584_R1,Plate:MR017",641 nM
same,potency estimated from few doses,"GAK; compound concentrations:100 nM and 1000 nM (sheet 'Lestaurtinib' of Supplementary Table 1),run:Lestaurtinib_02584_R2,Plate:MR017",628 nM
same,potency estimated from few doses,"GAK; compound concentrations:100 nM and 1000 nM (sheet 'Lestaurtinib' of Supplementary Table 1),run:Lestaurtinib_02601_R1,Plate:MR018",786 nM
same,potency estimated from few doses,"GAK; compound concentrations:100 nM and 1000 nM (sheet 'Lestaurtinib' of Supplementary Table 1),run:Lestaurtinib_02601_R2,Plate:MR018",761 nM
same,potency estimated from few doses,"GAK; compound concentrations:100 nM and 1000 nM (sheet 'Lestaurtinib' of Supplementary Table 1),run:Lestaurtinib_02601_R3,Plate:MR018",56 nM
same,potency estimated from few doses,"GAK; compound concentrations:100 nM and 1000 nM (sheet 'Lestaurtinib' of Supplementary Table 1),run:Lestaurtinib_02606_R1,Plate:MR019",646 nM
same,potency estimated from few doses,"GAK; compound concentrations:100 nM and 1000 nM (sheet 'Lestaurtinib' of Supplementary Table 1),run:Lestaurtinib_02606_R2,Plate:MR019",729 nM
same,potency estimated from few doses,"GAK; compound concentrations:100 nM and 1000 nM (sheet 'Lestaurtinib' of Supplementary Table 1),run:Lestaurtinib_02624_R1,Plate:MR020",818 nM
same,potency estimated from few doses,"GAK; compound concentrations:100 nM and 1000 nM (sheet 'Lestaurtinib' of Supplementary Table 1),run:Lestaurtinib_02624_R2,Plate:MR020",627 nM
same,potency estimated from few doses,"GAK; compound concentrations:100 nM and 1000 nM (sheet 'Lestaurtinib' of Supplementary Table 1),run:Lestaurtinib_02624_R3,Plate:MR020",770 nM
same,potency estimated from few doses,"GAK; compound concentrations:100 nM and 1000 nM (sheet 'Lestaurtinib' of Supplementary Table 1),run:Lestaurtinib_02724_R1,Plate:MR021",577 nM
same,potency estimated from few doses,"GAK; compound concentrations:100 nM and 1000 nM (sheet 'Lestaurtinib' of Supplementary Table 1),run:Lestaurtinib_02724_R2,Plate:MR021",628 nM
same,potency estimated from few doses,"GAK; compound concentrations:100 nM and 1000 nM (sheet 'Lestaurtinib' of Supplementary Table 1),run:Lestaurtinib_02748_R1,Plate:MR024",455 nM
same,potency estimated from few doses,"GAK; compound concentrations:100 nM and 1000 nM (sheet 'Lestaurtinib' of Supplementary Table 1),run:Lestaurtinib_02748_R2,Plate:MR024",649 nM
same,potency estimated from few doses,"GAK; compound concentrations:100 nM and 1000 nM (sheet 'Lestaurtinib' of Supplementary Table 1),run:Lestaurtinib_02748_R3,Plate:MR024",731 nM
same,potency estimated from few doses,"GAK; compound concentrations:100 nM and 1000 nM (sheet 'Lestaurtinib' of Supplementary Table 1),run:Lestaurtinib_02752_R2,Plate:MR025",637 nM
same,potency estimated from few doses,"GAK; compound concentrations:100 nM and 1000 nM (sheet 'Lestaurtinib' of Supplementary Table 1),run:Lestaurtinib_02752_R3,Plate:MR025",696 nM
same,potency estimated from few doses,GAK; [1],591 nM
same,potency estimated from few doses,GAK; [2],36.2 nM
same,potency estimated from few doses,GAK; [3],762 nM
same,potency estimated from few doses,GAK; [4],728 nM
same,potency estimated from few doses,GAK; [5],752 nM
same,potency estimated from few doses,"GAK; compound concentrations:100 nM and 1000 nM (sheet 'Lestaurtinib' of Supplementary Table 1),run:Lestaurtinib_02795_R1,Plate:MR022",828 nM
same,potency estimated from few doses,GAK; [6],614 nM
same,potency estimated from few doses,"GAK; compound concentrations:100 nM and 1000 nM (sheet 'Lestaurtinib' of Supplementary Table 1),run:Lestaurtinib_02802_R2,Plate:MR029",635 nM
same,potency estimated from few doses,"GAK; compound concentrations:100 nM and 1000 nM (sheet 'Lestaurtinib' of Supplementary Table 1),run:Lestaurtinib_02896_R2,Plate:MR030",687 nM
same,potency estimated from few doses,GAK; [7],634 nM
same,potency estimated from few doses,"GAK; compound concentrations:100 nM and 1000 nM (sheet 'Lestaurtinib' of Supplementary Table 1),run:Lestaurtinib_03172_R1,Plate:MR031",665 nM
same,potency estimated from few doses,GAK; [8],786 nM
same,potency estimated from few doses,GAK; [9],687 nM
same,potency estimated from few doses,"GAK; compound concentrations:100 nM and 1000 nM (sheet 'Lestaurtinib' of Supplementary Table 1),run:Lestaurtinib_03252_R1,Plate:MR032",707 nM
same,potency estimated from few doses,"GAK; compound concentrations:100 nM and 1000 nM (sheet 'Lestaurtinib' of Supplementary Table 1),run:Lestaurtinib_03252_R2,Plate:MR032",29.5 nM
same,potency estimated from few doses,"GAK; compound concentrations:100 nM and 1000 nM (sheet 'Lestaurtinib' of Supplementary Table 1),run:Lestaurtinib_03260_R1,Plate:MR033",784 nM
same,potency estimated from few doses,"GAK; compound concentrations:100 nM and 1000 nM (sheet 'Lestaurtinib' of Supplementary Table 1),run:Lestaurtinib_03260_R2,Plate:MR033",821 nM
same,potency estimated from few doses,"GAK; compound concentrations:100 nM and 1000 nM (sheet 'Lestaurtinib' of Supplementary Table 1),run:Lestaurtinib_03260_R3,Plate:MR033",793 nM
same,potency estimated from few doses,IKBKE; [10],861 nM
same,potency estimated from few doses,IKBKE; [11],585 nM
